Each structure is given as a SMILES string. Out of some 16,000 compounds screened, about 5,800 (36%) were called active. Not shown: some 23% with an inconclusive outcome. Calls come from the whole dose curve; as a rule, active = well fitted curve in the direction sought with a large enough effect; inconclusive = small, poorly fitted or top-dose-only effect, or effect the other way; inactive = no such curve, though single readings can be large or run the other way. The list shows a part of the results.
% is set by controls: 0 for no effect and ±100 for the full control effect.

In the experiment the target is Cytochrome P450 2C19 (Homo sapiens) (UniProt P33261). As to the kind of experiment: Cytochrome panel assay with activity outcomes. The following applies: recombinant CYP, pro-luciferin dealkylation, luminescence, p450-cyp2c19; series mostly up to 57.1 µM.
Chain of Cytochrome P450 2C19 (Homo sapiens) (P33261 whole entry, looked up): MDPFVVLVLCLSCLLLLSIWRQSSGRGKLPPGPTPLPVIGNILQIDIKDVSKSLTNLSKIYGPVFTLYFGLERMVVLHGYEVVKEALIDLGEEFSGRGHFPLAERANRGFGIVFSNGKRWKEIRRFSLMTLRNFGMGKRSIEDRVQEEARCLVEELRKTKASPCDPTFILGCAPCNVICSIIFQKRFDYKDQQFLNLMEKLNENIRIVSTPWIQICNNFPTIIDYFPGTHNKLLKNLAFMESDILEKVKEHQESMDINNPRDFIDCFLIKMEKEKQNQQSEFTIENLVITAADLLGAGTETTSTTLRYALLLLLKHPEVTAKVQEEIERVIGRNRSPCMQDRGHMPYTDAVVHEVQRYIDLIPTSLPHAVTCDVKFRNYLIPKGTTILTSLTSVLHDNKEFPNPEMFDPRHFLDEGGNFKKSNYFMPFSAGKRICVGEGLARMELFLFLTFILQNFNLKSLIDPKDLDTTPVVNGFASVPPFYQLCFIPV
For the compound `NNC(=O)c1nn(-c2ccc(Cl)cc2)ccc1=O`, the AC50 result was “inactive”.

As to `CN(C)c1ccc(-c2ccc3ncnc(-n4ccnc4)c3c2)cc1`, the AC50 is 10 µM (active).

For `COc1ccc(-c2nc3cnc(N(C)C)nc3n(C[C@H]3CCCO3)c2=O)cc1`, the AC50 entry was “inactive”.

Consider `O=C(CN(Cc1ccco1)C(=O)c1cccc(Cl)c1)Nc1c(Cl)cc(Cl)cc1Cl`, for which the AC50 was 10 µM (active).

In the case of `COc1ccc(NC(=O)N2CC3(CCN(C(=O)c4ccc(OC)cc4)CC3)C2)cc1`, the AC50 entry is “inactive”.

As to `O=C(OCc1nnc(-c2ccccc2)o1)c1ccc2c(c1)OCCO2`, the AC50 is 8.91 µM (active).

In the case of `CCC(C)C(NS(=O)(=O)c1ccc(C)cc1)C(=O)Oc1ccc2c3c(c(=O)oc2c1)CCC3` (configuration not stated), the AC50 is 3.98 µM (active).

Regarding `CSc1cc(C)nc(NC(C)=O)n1`, the AC50 was 7.94 µM (active).

For `Fc1cc(Br)ccc1NC(=S)NCCc1ccccc1`, the half-maximal activity concentration (AC50) is 1.58 µM (active).

In the case of `Cc1cc(N)n2ncc(-c3ccc(Cl)cc3)c2n1`, the AC50 is 15.8 µM (active).

Turning to `COc1cccc(Nc2ncc3nc(-c4cccs4)c(=O)n(Cc4cccs4)c3n2)c1`, the AC50 result is “inactive”.

In the case of `CCN1C(=O)[C@H]2[C@H]3[C@H](O)[C@H](O)C/C(=N/OC[C@@H](O)[C@H]4O[C@H]5OC(C)(C)O[C@H]5[C@@H]4O)[C@@H]3CC[C@@H]2C1=O`, the activity, negative = inhibition is 15% [at 11.4 µM] (inactive).

In the case of `CCCCC1CC(/C(C)=N/NC(N)=O)OC1=O` (configuration not stated), the AC50 result was “inactive”.

`CC(C)OC(=O)CN1CCN(C2c3ccccc3-c3ccccc32)CC1`: the AC50 was 7.08 µM (active).

For `CC(=O)N1CCC[C@@]2(CCN(c3ccccc3)C2)C1`, the AC50 result is “inactive”.

On to `CN(C)c1ccc(-c2nc(NC3CCNCC3)c3ccccc3n2)cc1`, for which the AC50 entry was “inactive”.

As for `Cc1ccccc1C(=O)NC(C)c1ccc2c(c1)CCCC2` (configuration not stated), the AC50 is 2.82 µM (active).

With `COc1ccc(CNc2ncnc3ccc(-c4ccccc4CN(C)C)cc23)c(OC)c1`, the AC50 was 15.8 µM (active).

Take `N=C(C[C@@H](O)COc1ccccc1-c1ccccc1)N1CCCCC1`: the AC50 is 31.6 µM (active).

As for `COCc1nnc(NC(=O)CSc2ccc(C)cc2)s1`, the AC50 was 3.55 µM (active).

On to `CCOc1ccc(/C(O)=C2/C(=O)C(=O)N(CCOCCO)C2c2cccnc2)cc1` (configuration not stated), for which the AC50 result was “inactive”.

Consider `Cc1ccc2c(c1)nnn2C1CCN(CC(=O)N2c3ccccc3CC2C)CC1` (configuration not stated), for which the AC50 is 10 µM (active).

With `Cn1c(=O)c2c(ncn2C[C@@H](O)CO)n(C)c1=O`, the AC50 entry was “inactive”.

Take `CCn1c(SCC(=O)NC2CCCc3ccccc32)nnc1-c1cccs1` (configuration not stated): the AC50 is 7.94 µM (active).

Take `CS(=O)(=O)N1CCC[C@@]2(CCN(c3ccncc3)C2)C1`: the AC50 entry was “inactive”.

For the compound `COc1cc2c(cc1OC)C(C(=O)Nc1cccc(C)n1)C(c1cccnc1)N(C)C2=O` (configuration not stated), the AC50 is 0.251 µM (active).

In the case of `N[C@@H](Cn1cc(F)c(=O)[nH]c1=O)C(=O)O`, the AC50 entry was “inactive”.

Take `N#Cc1ccc(C(c2nnnn2Cc2ccccc2)N2CCCC2)cc1` (configuration not stated): the AC50 was 11.2 µM (active).

With `CC1(C)SC(=S)N(Cc2ccc3c(c2)OCO3)C1N(O)C(=O)NC1CCCCC1` (configuration not stated), the AC50 is 3.55 µM (active).

Turning to `CCCCCCc1c(C[C@H](N)C(=O)O)o[nH]c1=O`, the AC50 entry was “inactive”.

As to `COc1ccc(Oc2ncc3nc(-c4cccc(C#N)c4)c(=O)n(Cc4cccc(OC)c4)c3n2)cc1`, the AC50 entry was “inactive”.

For `CC(=O)Nc1cccc(N2C(=O)CCC2=O)c1`, the AC50 entry is “inactive”.

`COc1cccc(Cn2c(=O)c(-c3cn(C)c4ccccc34)nc3cncnc32)c1`: the AC50 entry is “inactive”.

As to `Cc1ccc(NC(=O)CSCC(=O)Nc2ccc(N3CCOCC3)c(Cl)c2)cc1`, the AC50 is 14.1 µM (active).

`O=C(c1cccc(F)c1)N1CCC2(CCCN(c3ncccn3)C2)CC1`: the AC50 is 6.31 µM (active).

On to `COc1ccc(-n2ccnc2SCC(=O)Nc2ccc(OC)cc2OC)cc1`, for which the AC50 was 1.41 µM (active).

Take `COC(=O)N1CCC2(CC1)CCN(c1ccncc1)CC2`: the AC50 result is “inactive”.

Take `Cn1c(C(F)(F)F)nc2c(=O)oc3ccccc3c21`: the AC50 entry was “inactive”.

With `N#CCSc1nc2cc(C(=O)N3CCCC3)ccc2c(=O)n1Cc1ccccc1`, the AC50 is 11.2 µM (active).

`C[C@@H](C[N+](C)(C)C)OC(N)=O`: the AC50 entry is “inactive”.

As for `Cc1nc2cnc(N3CCN(C)CC3)nc2n(C)c1=O`, the AC50 entry was “inactive”.

On to `Cc1n[nH]c(=O)[nH]c1=O`, for which the AC50 result is “inactive”.

Turning to `COc1cccc2cc(C(=O)CC3(O)C(=O)N(Cc4ccccc4)c4ccccc43)c(=O)oc12` (configuration not stated), the AC50 was 25.1 µM (active).

On to `CC(=O)OC[C@@H]1O[C@H](C/C=N\O[C@@H](C)CN2CCCc3nc(C)c(C)cc32)C=C[C@@H]1OC(C)=O`, for which the activity, negative = inhibition was 12.3% [at 11.4 µM] (inactive).

For the compound `O=C(Nc1nnc(C2CC2)s1)c1ccncc1`, the concentration at half-maximal activity (AC50) was 17.8 µM (active).

As to `O=C(CCC(=O)OCc1ccc(C(=O)Oc2ccccc2)cc1)Nc1cccc2ccccc12`, the AC50 was 11.2 µM (active).

As to `COc1cc(C)c(Br)cc1S(=O)(=O)NCc1ccccc1`, the AC50 is 4.47 µM (active).

Consider `CN(C)c1ncc2nc(CCc3ccccc3)c(=O)n(Cc3ccc(F)cc3)c2n1`, for which the AC50 is 0.794 µM (active).

For the compound `CC1=CC(C)(C)N(C)C(=O)N1c1ccc(Cl)cc1`, the AC50 is 15.8 µM (active).

`C/C(=N/NC(=O)c1ccc(C)s1)c1cccc(NC(=O)COc2ccc(Cl)cc2C)c1`: the AC50 was 3.16 µM (active).

As to `COC(=O)[C@@]1(Cc2ccc(OC)cc2)[C@H]2c3cc(C(=O)N4CCCC4)n(CCc4c[nH]c5ccc(O)cc45)c3C[C@H]2CN1C(=O)c1ccccc1`, the AC50 is 10 µM (active).

As for `CCOC(=O)C1CCN(C(=O)C2CCN(c3nc4ccc(OC)cc4s3)CC2)CC1`, the AC50 is 11.2 µM (active).

As for `CCCC(=O)NCCc1c2n(c3ccc(OC)cc13)Cc1ccccc1-2`, the AC50 was 0.398 µM (active).

On to `COc1ccc(CNc2ncnc3ccc(-c4ccccc4C#N)cc23)c(OC)c1`, for which the AC50 entry was “inactive”.

With `O=C(OCC(=O)c1ccc([N+](=O)[O-])cc1)/C(=C\c1ccc(Cl)cc1)NC(=O)c1ccccc1`, the half-maximal activity concentration (AC50) is 3.98 µM (active).

Regarding `CCN1CCC[C@H]1CNC(=O)c1c(OC)ccc(Br)c1OC`, the activity, negative = inhibition is -5.06% [at 25.6 µM] (inactive).

As to `O=C(NC12CC3CC(CC(C3)C1)C2)C12CC3CC(C1)CC(n1cnc(Cl)n1)(C3)C2`, the half-maximal activity concentration (AC50) is 8.91 µM (active).

Turning to `CCOc1ccc(-n2ccnc2SCC(=O)Nc2nnc(CC)s2)cc1`, the AC50 is 8.91 µM (active).

As to `CC(C)(C)c1ccc(O)c(CN(Cc2cc(C(C)(C)C)ccc2O)C2CCCCC2)c1`, the AC50 is 1.58 µM (active).

Take `COc1ccc(-n2c(=O)c(-c3ccc(F)cc3)nc3cnc(OC)nc32)cc1`: the AC50 entry is “inactive”.

For the compound `COc1ccc(C(=O)c2ccccc2)cc1Br`, the AC50 was 8.91 µM (active).

For `Cc1ccc(S(=O)(=O)N2CCN(Cc3ccccc3C(F)(F)F)CC2)cc1`, the AC50 is 2.24 µM (active).

What is called AC50 is the concentration giving half of the maximal activity seen.
